TSHR antag: Antagonists of the Thyroid Stimulating Hormone Receptor: HTS campaign. TSHR-expressing cells, TSH-stimulated cAMP HTRF, 2 h; active compounds read low. activity change, negative = inhibition, % at 11.5 µM. Thyrotropin receptor (Homo sapiens), P16473. actives 0.2% (n = 330,000). AID 504810, 2011;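 active = activity change below a set negative limit, meaning inhibition stronger than a set level, cut at about -70% in these data; inconclusive = activity change between two set negative limits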
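Freshly harvested TSHR cells receive pin-tooled compound, then EC80 TSH at 4nM final. After 2 hours at 37 deg C, antibody in lysis buffer and cAMP-d2 are added; 30 minutes at ambient temperature precede the HTRF read.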
uPA generation: qHTS for Inhibitors of Cell Surface uPA Generation. cell surface uPA generation assay, qHTS. Potency, µM (titrated, usually from 38.3 µM), usual class: inhibitors. actives 0.31% (n = 330,000); active = well fitted inhibition curve with a large enough effect; inconclusive = small, poorly fitted or top-dose-only effect; inactive = no such curve, though single readings can be large or run the other way; tested in mouse RAW 264.7 cells; also: nearly all actives have a fitted effect of over 55% in size
PTAP TSG101 blk: qHTS Assay for Iinhibitors of HIV-1 Budding by Blocking the Interaction of PTAP/TSG101 | Fluorescence polarization, FITC-PTAP peptide / Tsg101 binding | Tumor susceptibility gene 101 protein (Homo sapiens), Q99816 | 340,000 tested, under 10 active | Potency, µM (highest dose often 115 µM), most hits filed as inhibitors; active = well fitted inhibition curve with a large enough effect in the main read-out, with a control signal flat, not every such curve was filed as active; inconclusive = small, poorly fitted or top-dose-only effect, or effect the other way, or a change in a side signal; inactive = no such curve, though single readings can be large or run the other way
Target sequence (Q99816 whole entry, looked up): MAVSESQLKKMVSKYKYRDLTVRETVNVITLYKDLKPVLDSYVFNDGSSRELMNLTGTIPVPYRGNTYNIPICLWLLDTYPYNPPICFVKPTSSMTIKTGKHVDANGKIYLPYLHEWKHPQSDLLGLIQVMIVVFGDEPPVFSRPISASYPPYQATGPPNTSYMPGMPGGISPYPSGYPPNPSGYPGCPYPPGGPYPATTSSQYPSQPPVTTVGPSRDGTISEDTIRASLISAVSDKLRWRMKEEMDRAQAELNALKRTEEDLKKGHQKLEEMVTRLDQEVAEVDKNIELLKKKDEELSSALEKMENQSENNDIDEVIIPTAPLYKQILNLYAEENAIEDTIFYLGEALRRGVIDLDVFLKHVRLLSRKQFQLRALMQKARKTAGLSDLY
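Fluorescence polarization binding of Tsg101 binding domain (10 uM final) to FITC-labeled PTAP peptide (50 nM final) in HEPES pH 7.5 buffer with NaCl, Tween 20, EDTA, TCEP. Compounds added before peptide; binding 20 min at RT.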
VDR inhibitor: Inhibitors of the vitamin D receptor (VDR): qHTS. actives 0.93% (n = 400,000). AID 504847, 2011. Potency, µM, actives largely listed as inhibitors. VDR-SRC2-3 peptide fluorescence polarization, 2 h. Vitamin D3 receptor (Homo sapiens), P11473
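Fluorescence polarization assay measuring small-molecule disruption of VDR binding to the coregulator peptide SRC2-3. Compounds were pin-transferred (23 nl) into the reagent mix and incubated 2 h at room temperature before reading.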
PLK1 PBD block: qHTS for Inhibitors of PLK1-PDB (polo-like kinase 1 - polo-box domain): Primary Screen. Serine/threonine-protein kinase PLK1 (Homo sapiens), P53350. Plk1 PBD binding of FITC phosphopeptide, fluorescence polarization. Potency, µM, usual class: inhibitors. actives 2.8% (n = 360,000). AID 720504, 2013; also: series mostly up to about 57 µM; nearly all actives have a fitted effect of over 65% in size
Each line names hits and unclear results; the compound was inactive in the other large screens. Compounds with a hit are over-represented: about 3.1% of the library has one in this group of screens. Unless noted, calls follow the shape of the dose curve; as a rule, active = well fitted curve in the direction sought with a large enough effect; inconclusive = small, poorly fitted or top-dose-only effect, or another doubt; inactive = no such curve, though single readings can be large; an effect the other way counts as inactive or inconclusive.

CC12CCC(C(=O)N(CSC(=S)N/N=C\c3ccccc3Cl)C1=O)C2(C)C (stereo not drawn)	none
O=C(Cn1c(=O)c2cc(Cl)ccc2n2nncc12)Nc1ccccc1	none (no result: TSHR antag, uPA generation, PTAP TSG101 blk, PLK1 PBD block)
CCN1C(=O)c2cccc3c(N)ccc(c23)C1=O	PTAP TSG101 blk inconclusive, PLK1 PBD block 3µM
O=Cc1s/c(=N\S(=O)(=O)c2ccccc2)n(CCCCl)c1Cl	TSHR antag -70.1, VDR inhibitor 22.4µM, PLK1 PBD block 4.74µM
O=c1ccc(=O)n(-c2ccccc2)[nH]1	none
c1ccc(OCc2nc3ccccc3s2)cc1	none
CC1=NOC(=O)/C1=C/c1ccc(O)c(Cl)c1	PLK1 PBD block inconclusive
COc1ccc(C(=O)C2CCCN(C(=O)c3ccc(C(C)=O)s3)C2)c(C)c1 (stereo not drawn)	PLK1 PBD block 30µM
CNC(=O)C1CCN(S(=O)(=O)c2c(C)noc2/C=C/N(C)C)CC1	VDR inhibitor inconclusive, PLK1 PBD block 27µM
CCOc1ccc(NC(=O)CCS(=O)(=O)c2ccc3nc(C)sc3c2)cc1	none (no result: TSHR antag, uPA generation, PTAP TSG101 blk, PLK1 PBD block)
CCc1cc(N2CCOCC2)cc2c1[nH]c1ccccc12	PLK1 PBD block 24µM (no result: uPA generation)
O=C(CCC1CCCCC1)NCCN1C2=NC[C@H](Cc3ccccc3)N2C[C@H]1Cc1ccc(O)cc1	none
CSc1ccc(CCNC(=O)CCn2c(=O)c3cccn3c3cccnc32)cc1	none (no result: TSHR antag, uPA generation, PTAP TSG101 blk, PLK1 PBD block)
CCOc1cc(/C=C2\C(=O)N(c3cccc(C(F)(F)F)c3)C(=O)c3ccccc32)ccc1O	VDR inhibitor inconclusive, PLK1 PBD block inconclusive
NC(=S)NN=C1c2ccccc2-c2c(F)c(F)c(F)c(F)c21	VDR inhibitor 79µM, PLK1 PBD block 8.4µM (no result: TSHR antag)
Cc1ccc(NC(=O)CN(C)Cc2c(O)ccc3ccccc23)cc1	VDR inhibitor 79µM, PLK1 PBD block 3.8µM
CCC/C=C1/CCCOC(C(=O)NCc2ccc(S(C)(=O)=O)cc2)(C(F)(F)F)C1 (stereo not drawn)	none (no result: TSHR antag)
O=c1ccc2[n+]([O-])c3ccc(O)cc3oc-2c1	VDR inhibitor 11.2µM
C=CCn1c(SCC(=O)Nc2ccc3c(c2)CCC3)nc2ccccc2c1=O	none
C=CCn1c(C)cc(C(=O)CSc2nc3ccccc3c(=O)[nH]2)c1C	PLK1 PBD block 12µM
O=C(O)c1ccc(N=NNc2cccc([N+](=O)[O-])c2)cc1	none
COc1cc(N(C)C)cc(CN(C)CCc2ccc([N+](=O)[O-])cc2)c1O	VDR inhibitor 2.5µM (no result: TSHR antag, uPA generation, PTAP TSG101 blk, PLK1 PBD block)
O=C1C=CC(=C(c2ccc(O)cc2)c2ccc(O)cc2)C=C1	uPA generation 2µM, VDR inhibitor 50.1µM
C/C(CC(=O)Nc1ccc(N(C)C)cc1)=N\NC(=O)c1ccc(Cl)cc1Cl	none
O=C(O)c1[nH]c2ccccc2c1C(c1ccccc1)c1c(C(=O)O)[nH]c2ccccc12	VDR inhibitor inconclusive, PLK1 PBD block 27µM
Cc1nc(C)c(C(=O)Nc2ncc([N+](=O)[O-])s2)o1	VDR inhibitor inconclusive, PLK1 PBD block 27µM
COc1cccc(-c2cc(C(F)(F)F)n3nc(-c4ccc(C)cc4)cc3n2)c1	none (no result: TSHR antag, uPA generation, PTAP TSG101 blk, PLK1 PBD block)
CN(C)c1ccc(CNC(=O)C2CCN(c3nc4ccccc4[nH]3)CC2)cc1	none (no result: TSHR antag, uPA generation, PTAP TSG101 blk, PLK1 PBD block)
CN1C[C@@H]2[C@@H]3C(=O)N(C)C(=O)[C@@H]3[C@](C)(C1=O)N2C(=O)c1ccc(C(C)(C)C)cc1	none (no result: TSHR antag)
O=C(Cn1nc(-c2ccc(Cl)cc2)c2ccccc2c1=O)NCC1CCCO1 (stereo not drawn)	VDR inhibitor inconclusive, PLK1 PBD block 13.4µM
Cc1oc2ccc(OS(C)(=O)=O)cc2c1C(=O)OC(C)C	VDR inhibitor inconclusive, PLK1 PBD block 19µM
O=C(C=Cc1cccc(O)c1)c1ccccc1O	VDR inhibitor 40µM, PLK1 PBD block 1.7µM (no result: TSHR antag)
O=C(O)COc1ccccc1/C=N/NC(=O)CSc1nc2ccccc2n1Cc1ccccc1Cl	PLK1 PBD block 60µM
COc1ccc(/C=C2\Oc3ccccc3C2=O)cc1	uPA generation 7.08µM (no result: PTAP TSG101 blk)
Cc1ccc(C)c(Cn2c(=O)n(CCCC(=O)NCCc3ccc(Cl)cc3)c(=O)c3ccccc32)c1	none (no result: TSHR antag, uPA generation, PTAP TSG101 blk, PLK1 PBD block)
CCCNC(=O)N(C)C[C@@H]1Oc2ncc(Br)cc2C(=O)N([C@H](C)CO)C[C@@H]1C	none (no result: TSHR antag, uPA generation, PTAP TSG101 blk, VDR inhibitor)
Nc1cccc(-n2nnnc2CN2CCOCC2)c1	VDR inhibitor 44.7µM, PLK1 PBD block 10.6µM
COc1cc(OC)c(NC(=O)Cn2cnc3sc(C)c(S(=O)(=O)N4CCOCC4)c3c2=O)cc1Cl	TSHR antag -97.2
COc1cc(/C=C2\SC(=S)N(CCC(=O)Nc3ccc(O)cc3)C2=O)cc(OC)c1OC	PLK1 PBD block 30µM
COc1ccc(-c2cc3c(nn2)-c2ccccc2C3=O)cc1	VDR inhibitor 79.4µM, PLK1 PBD block 23.8µM
CC(C)ON(C(C(=O)NO)C(C)C)S(=O)(=O)c1ccc(-c2ccccc2)cc1 (stereo not drawn)	none (no result: TSHR antag, uPA generation, PTAP TSG101 blk, PLK1 PBD block)
Cc1cc(Nc2cccc(C)c2C)n2cnnc2n1	none (no result: TSHR antag, uPA generation, PTAP TSG101 blk, PLK1 PBD block)
O=C(/C=C/c1ccccn1)c1cc(Br)ccc1O	VDR inhibitor inconclusive, PLK1 PBD block 11µM
O=c1[nH]c2cc3c(cc2cc1CN(Cc1ccco1)C(=S)NCC1CCCO1)OCCO3 (stereo not drawn)	uPA generation 13µM
O=C(c1ccccc1NS(=O)(=O)c1ccc([N+](=O)[O-])cc1[N+](=O)[O-])N1O[C@@H]2C=C[C@H]1C2	uPA generation inconclusive, VDR inhibitor 44.7µM, PLK1 PBD block inconclusive
O=c1[nH]c(CSc2nnc(Nc3ccccc3)s2)nc2ccccc12	PLK1 PBD block 26.7µM
O=C1CCCCCC(=O)[C@H](O)C[C@H](c2ccccc2)O1	none (no result: TSHR antag, uPA generation, PTAP TSG101 blk, VDR inhibitor)
CCC(=O)Nc1sc2c(c1C(=O)Nc1cccc(C)c1)CCCC2	none (no result: TSHR antag, uPA generation, PTAP TSG101 blk, PLK1 PBD block)
Cc1cc(C)c(S(=O)(=O)Nc2ccc(N(C)C)cc2)c(C)c1-n1cnnn1	none
Cc1ccc(C(c2sc3nc(-c4ccco4)nn3c2O)N2CCN(Cc3ccccc3)CC2)cc1 (stereo not drawn)	none (no result: TSHR antag, uPA generation, PTAP TSG101 blk, PLK1 PBD block)
CCC1Sc2ccc(S(=O)(=O)CCC(=O)Nc3ccccc3Cl)cc2NC1=O (stereo not drawn)	TSHR antag -131
Cc1occc1C(=O)NNC(=O)Nc1ccc(Cl)c(Cl)c1	VDR inhibitor inconclusive, PLK1 PBD block 6.7µM
COc1ccc(OC)c(C2NC(=O)NC(C)=C2C(=O)Nc2ccc(F)cc2)c1 (stereo not drawn)	none (no result: TSHR antag, uPA generation, PTAP TSG101 blk, PLK1 PBD block)
COc1ccc(-c2cn3nc(N4CCCC(C(=O)Nc5cc(C)ccc5C)C4)sc3n2)cc1 (stereo not drawn)	none (no result: TSHR antag, uPA generation, PTAP TSG101 blk, PLK1 PBD block)

High-throughput results from PubChem BioAssay.
